# In ChEMBL document CHEMBL3433997, “St. Jude Leishmania screening dataset” (2016):
# Target: Solute carrier family 2, facilitated glucose transporter member 1 (Homo sapiens) (UniProt P11166)
# Assay: ST_JUDE_LEISH: Cytotoxicity at 2uM final concentration against transgenic Leishmania Mexicana promastigotes LmGLUT1 that are glucose transport deficient and complemented with the human glucose transporter GLUT1. Activity is measured by DNA content using SYBR green in vitro
# Type: functional
# Chain of Solute carrier family 2, facilitated glucose transporter member 1 (Homo sapiens) (P11166 whole entry): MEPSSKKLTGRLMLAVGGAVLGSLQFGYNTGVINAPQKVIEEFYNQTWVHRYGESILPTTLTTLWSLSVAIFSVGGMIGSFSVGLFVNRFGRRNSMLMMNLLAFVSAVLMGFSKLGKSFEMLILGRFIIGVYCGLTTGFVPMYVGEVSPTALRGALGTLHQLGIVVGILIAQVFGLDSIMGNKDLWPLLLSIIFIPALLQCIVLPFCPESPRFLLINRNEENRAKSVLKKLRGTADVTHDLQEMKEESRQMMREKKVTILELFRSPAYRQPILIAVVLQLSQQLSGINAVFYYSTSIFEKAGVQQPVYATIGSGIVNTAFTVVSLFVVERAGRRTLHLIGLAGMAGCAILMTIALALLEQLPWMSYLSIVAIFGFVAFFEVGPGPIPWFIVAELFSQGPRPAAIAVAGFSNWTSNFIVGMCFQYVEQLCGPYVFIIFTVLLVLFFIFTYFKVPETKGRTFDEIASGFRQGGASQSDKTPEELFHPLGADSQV
row,SMILES,inhibition
1,CCC(CC)OC(=O)C(C)c1cccc(C(=O)c2ccccc2)c1 (centres undefined),2.22%
2,CN1CCN(CC(O)CNC(=O)Nc2ccc(Cl)cc2)CC1 (centres undefined),5.3%
3,COc1ccc(CN(C)CCCOc2ccc(NC(=O)c3cccc4c(=O)c5cccc(F)c5[nH]c34)cc2)cc1OC,4.27%
4,CCOC(=O)c1c(C)n(-c2ccc(Cl)cc2)c2ccc(OC(=O)C=Cc3ccccc3)cc12,2.75%
5,CC(C)c1cc(Oc2c(I)cc(CCNCc3ccccc3)cc2I)ccc1O,0.46%
6,COc1ccc2nccc([C@@H](O)CN3CCC(NCCOc4ccncc4)CC3)c2c1,-0.38%
7,O=c1c2ccccc2[nH]c2cc(Cl)ccc12,5.11%
8,CN(C)CCN(Cc1ccccc1)c1ccc([N+](=O)[O-])cc1C(F)(F)F,7.95%
9,N=c1n(CCN2CCCC2)c2ccccc2n1CC(O)c1ccc(Cl)c(Cl)c1 (centres undefined),1.98%
10,O=C1COC2(CN1C1CCN(Cc3ccc(O)c(Cl)c3)C1)c1ccccc1-c1ccccc12 (centres undefined),9.11%
11,CC(C)CNCc1cccc(-c2ccccc2CNC2CCN(Cc3ccccc3)CC2)c1,5.47%
12,Cc1[nH]c(C)c(-c2ccc(-c3ccccc3)nc2)c(=O)c1Br,-0.2%
13,C(=Cc1ccccc1)C=NN=c1cc[nH]c2ccccc12,-0.05%
14,CC(=O)N/N=C/[C@H](CCc1ccccc1)NC(=O)[C@H](CC(C)C)NC(=O)c1cccc(OCCN2CCOCC2)c1,6.39%
15,CC(=O)c1ccc(N2C(=O)C3C(Cc4ccc(OC(C)(C)C)cc4)NC4(C(=O)N(Cc5ccc(C(C)(C)C)cc5)c5ccccc54)C3C2=O)cc1 (centres undefined),7.13%
16,CN1CCC(NCc2cccc(-c3ccc(S(=O)(=O)NCCc4ccccn4)cc3)c2)CC1,3.76%
17,O=C(c1cc(OC(F)(F)F)ccc1O)N1CCN(c2ccccc2)CC1,5.08%
18,CC(=O)Nc1ccc(CN2CCC(NC(=O)c3ccc(-c4cccc(OC(C)C)c4)s3)CC2)cc1,6.04%
19,O=C(Cn1c(SCc2cccc(F)c2F)cc(=O)c2ccccc21)N(CCN1CCCCC1)Cc1ccc(-c2ccc(C(F)(F)F)cc2)cc1,-1.53%
20,COc1cc2nc(NCC3CCN(c4nc(N)c5cc(OC)c(OC)cc5n4)CC3)nc(N)c2cc1OC,3.62%
21,CS(=O)(=O)NCCCNCc1cccc(-c2ccc(-c3nc4cc(C(F)(F)F)ccc4[nH]3)cc2)c1,7.6%
22,COc1ccc(NC(=O)/C=C/c2ccccc2Cl)cc1OCCN1CCC(NCc2ccccc2)CC1,3.15%
23,CC(NC(=O)c1ccc(O)c(-c2ccc(Cl)c(Cl)c2)c1)C(=O)NCCN1CCCCC1 (centres undefined),-0.39%
24,Cc1nn(-c2ccnc3cc(Cl)ccc23)c(C)c1C(=O)NCc1cc(Cl)cc(Cl)c1,0.16%

# Target: Hexose transporter 1 (Plasmodium falciparum) (UniProt O97467)
# Assay: ST_JUDE_LEISH: Cytotoxicity at 2uM final concentration against transgenic Leishmania Mexicana promastigotes LmPfHT that are glucose transport deficient and complemented with the Plasmodium falciparum hexose transporter. Activity is measured by DNA content using SYBR green in vitro
# Type: functional
row,SMILES,inhibition
1,COc1cc(-c2nc(-c3ccccc3)c(-c3ccccc3)[nH]2)cc(OC)c1O,-0.87%
2,CNC(=O)c1cc(S(=O)(=O)N2CCN(c3ccccn3)CC2)c(C)s1,-1.2%
3,CN1CCN(S(=O)(=O)c2ccc3nccc(Nc4ccc(Oc5ccccc5)cc4)c3c2)CC1,-1.4%
4,COc1ccc(-c2cccc(NC(=O)c3cccc(Cl)c3)c2)cc1CNC(C)C,-0.57%
5,CN1CCN(c2ccc3[nH]c(-c4ccc(Cc5cc(Cl)ccc5OCc5ccccc5)o4)nc3c2)CC1,2.32%
6,CC(C)CC(NC(=O)c1cc2ccccc2s1)C(=O)N1CCCCCC1c1ccc(C(C)(C)C)cc1 (centres undefined),-0.83%
7,O=C(Nc1ccc(-c2nc3ccccc3[nH]2)cc1)C1CCN(Cc2ccccc2)CC1,23.4%
8,CCc1cc(-c2onc(C(F)(F)F)c2-c2ccccc2)c(O)cc1OC,3.34%
9,Cc1ccc(CNc2ccc3ncc(-c4cccc(C(=O)NCCN(C)C)c4)n3n2)c(C)c1,5.31%
10,CCc1cc2c(Sc3nc4ccccc4[nH]3)ncnc2s1,0.97%
11,Cc1cc(=O)c(C2CCC(c3ccc(Cl)cc3)CC2)c(C)[nH]1 (centres undefined),2.51%
12,CS(=O)(=O)c1cccc(-c2cnc3[nH]cc(-c4ccc(C(=O)O)cc4)c3c2)c1,-0.81%
13,O=C(/C=C/c1ccc(CNCCN2CCOCC2)cc1)NCCc1ccccc1,-1%
14,COc1ccc(NC(=O)/C=C/c2ccccc2Cl)cc1OCCN1CCC(NC2CC2)CC1,5.69%
15,Nc1nccc(-c2ccc3c(-c4cccc(F)c4)cnc(N)c3c2)n1,3.51%
16,CCN(CC)C(=O)C(=O)c1c[nH]c2ccc(Cl)cc12,0.07%
17,CCC(CC)OC(=O)C(C)c1cccc(C(=O)c2ccccc2)c1 (centres undefined),-0.21%
18,CN1CCN(CC(O)CNC(=O)Nc2ccc(Cl)cc2)CC1 (centres undefined),5.03%
19,COc1ccc(CN(C)CCCOc2ccc(NC(=O)c3cccc4c(=O)c5cccc(F)c5[nH]c34)cc2)cc1OC,3.24%
20,CCOC(=O)c1c(C)n(-c2ccc(Cl)cc2)c2ccc(OC(=O)C=Cc3ccccc3)cc12,5.54%

row,SMILES,inhibition
1,CC(C)c1cc(Oc2c(I)cc(CCNCc3ccccc3)cc2I)ccc1O,1.39%
2,COc1ccc2nccc([C@@H](O)CN3CCC(NCCOc4ccncc4)CC3)c2c1,1.23%
3,O=c1c2ccccc2[nH]c2cc(Cl)ccc12,7.05%
4,CN(C)CCN(Cc1ccccc1)c1ccc([N+](=O)[O-])cc1C(F)(F)F,7.06%
5,N=c1n(CCN2CCCC2)c2ccccc2n1CC(O)c1ccc(Cl)c(Cl)c1 (centres undefined),1.57%
6,O=C1COC2(CN1C1CCN(Cc3ccc(O)c(Cl)c3)C1)c1ccccc1-c1ccccc12 (centres undefined),7.57%
7,CC(C)CNCc1cccc(-c2ccccc2CNC2CCN(Cc3ccccc3)CC2)c1,4.95%
8,Cc1[nH]c(C)c(-c2ccc(-c3ccccc3)nc2)c(=O)c1Br,0.36%
9,C(=Cc1ccccc1)C=NN=c1cc[nH]c2ccccc12,1.5%
10,CC(=O)N/N=C/[C@H](CCc1ccccc1)NC(=O)[C@H](CC(C)C)NC(=O)c1cccc(OCCN2CCOCC2)c1,8.07%
11,CC(=O)c1ccc(N2C(=O)C3C(Cc4ccc(OC(C)(C)C)cc4)NC4(C(=O)N(Cc5ccc(C(C)(C)C)cc5)c5ccccc54)C3C2=O)cc1 (centres undefined),4.25%
12,CN1CCC(NCc2cccc(-c3ccc(S(=O)(=O)NCCc4ccccn4)cc3)c2)CC1,2.04%
13,O=C(c1cc(OC(F)(F)F)ccc1O)N1CCN(c2ccccc2)CC1,4.52%
14,CC(=O)Nc1ccc(CN2CCC(NC(=O)c3ccc(-c4cccc(OC(C)C)c4)s3)CC2)cc1,2.62%
15,O=C(Cn1c(SCc2cccc(F)c2F)cc(=O)c2ccccc21)N(CCN1CCCCC1)Cc1ccc(-c2ccc(C(F)(F)F)cc2)cc1,-1.37%
16,COc1cc2nc(NCC3CCN(c4nc(N)c5cc(OC)c(OC)cc5n4)CC3)nc(N)c2cc1OC,2.73%
17,CS(=O)(=O)NCCCNCc1cccc(-c2ccc(-c3nc4cc(C(F)(F)F)ccc4[nH]3)cc2)c1,3.88%
18,COc1ccc(NC(=O)/C=C/c2ccccc2Cl)cc1OCCN1CCC(NCc2ccccc2)CC1,2.49%
19,CC(NC(=O)c1ccc(O)c(-c2ccc(Cl)c(Cl)c2)c1)C(=O)NCCN1CCCCC1 (centres undefined),1.71%
20,Cc1nn(-c2ccnc3cc(Cl)ccc23)c(C)c1C(=O)NCc1cc(Cl)cc(Cl)c1,-0.98%
